Measured values as given in PubChem BioAssay AID624291 (National Center for Advancing Translational Sciences (NCATS), 2012).
The campaign covered roughly 350,000 compounds. About 220 (0.063%) were called active. Another 4% or so got no clear call; they are omitted. The call rests on the fitted dose curve; in most records, active means well fitted activation curve with a large enough effect; inconclusive means small, poorly fitted or top-dose-only effect; inactive means no such curve, though single readings can be large or run the other way. The list comes from a sample in which actives are over-represented; it also holds similar structures and randomly drawn compounds.

Test: qHTS for Activators of Integrin-Mediated Alleviation for Muscular Dystrophy; further: nearly all actives have a fitted effect of over 60% in size
Details: alpha7betagal myoblasts, beta-gal FDG fluorescence, 48 h; series mostly up to 38.3 µM
In short: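 alpha7betagal+/- myoblasts (passage 13, 250/well) treated 48 h at 37C with compounds at 1:260 dilution of DMSO stock. Lysed, then beta-galactosidase activity read as FDG fluorescence (ex 480/em 540) after 30 min, with pre-read for autofluorescence.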
Potency means the concentration at half of the fitted maximal effect.

Potency, inactive:
COc1ccc(-c2c(C#N)cnc(C)c2C)c(O)c1OC
CCc1ccccc1NC(=O)CN1CCN(C(=O)c2cc(C3CC3)nn2-c2ccccc2)CC1
C=CCn1nc(C(=O)OCC)cc1-c1sc(NC(=O)c2ccccc2)nc1C
CC1(C)CC(=O)C=C(c2ccccc2CO)C1=O
COc1ccc(S(=O)(=O)N2CCC(C(=O)NCCC(=O)Nc3ccccc3OC)CC2)cc1
c1ccc2c(c1)nnn2-c1ccncc1
COc1cccc(NC(=O)N(C)C[C@@H]2Oc3ncc(Br)cc3C(=O)N([C@@H](C)CO)C[C@H]2C)c1
CCOC(=O)c1cnn2c(SC)ncnc12
Cc1ccc(-c2ccc(CN3C(C(C)C)C(=O)N(Cc4cn(CCC5OCCCO5)nn4)CCS3(=O)=O)cc2)cc1 (stereo not given)
CCOc1ccc(S(=O)(=O)NCCC(=O)NNC(=O)c2ccc(F)cc2)cc1
Cc1ccn2c(-c3csc(Nc4ccc(C(=O)O)cc4)n3)c(C)nc2c1
CCOC(=O)C1CCN(C(=O)c2ccc3c(=O)n4nc(Nc5ccccc5CC)sc4nc3c2)CC1
O=C1c2ccccc2-c2ccccc2NC1O (stereo not given)
CC(OC(=O)c1cccc(S(=O)(=O)N2CCOCC2)c1)C(=O)NCC1CCCCC1 (stereo not given)
O=C(NCCS(=O)(=O)N1CCN(c2ccccc2)CC1)c1cc(=O)c2ccccc2o1
CC(=O)c1ccccc1NC(=O)COC(=O)C1COc2ccccc2O1 (stereo not given)
Cc1ccc(S(=O)(=O)N2C[C@H]3n4c(=O)ccc(=O)n4C[C@H](OC(=O)NC4CCCC4)[C@@]3(O)C2)cc1
Cc1ccn(CC(=O)NC2CCCN(Cc3ccccc3F)C2)n1 (stereo not given)
O=C(CCc1ccc(O)cc1)NN=Cc1cc(Br)ccc1O
CCOC(=O)c1cc(-c2sc(NC(=O)c3ccccc3)nc2C)n(-c2ccc(Br)cc2)n1
O=C(C[C@H]1C[C@@H]2c3cc(NC(=O)C4CCC4)ccc3O[C@@H]2[C@H](CO)O1)NC1CCCCC1
CNC(=O)C[C@H]1C(=O)N(c2ccc(OC)cc2)C[C@@H]1Cc1ccccc1
N#CCCN(C(=O)Nc1ccc(Cl)c(Cl)c1)C1CCCCC1
CC1(C)OC(=O)C2=C(CC(c3ccccc3)OC2CCc2ccccc2)O1 (stereo not given)
C/C(=N\NC(=S)NC(C)C)c1ccc(C(C)(C)C)cc1
CCN(CC)C(=O)C1=C(C)N(Cc2ccc(OC)cc2)C(=O)C(CC(=O)NCc2ccco2)C1 (stereo not given)
C[C@H]1CN([C@@H](C)CO)C(=O)CCCn2nncc2CO[C@@H]1CN(C)S(=O)(=O)c1cccc(C#N)c1
C[C@@H]1CCCCO[C@H](CN(C)Cc2ccccc2)[C@@H](C)CN([C@H](C)CO)C(=O)c2cc(NS(=O)(=O)c3ccc(Cl)cc3)ccc2O1
CC1CCCC(NC(=O)COC(=O)c2ccccc2C(=O)N(C)C2CCCCC2)C1C (stereo not given)
O=C(CSc1ncn[nH]1)Nc1nc2c(F)c(F)c(F)cc2s1
O=C(NCCOc1ccccc1)N1[C@H]2CC[C@@H]1C=C(c1ccc(F)cc1OCc1ccccc1)C2
COc1ccc(-c2ccc(CN3C(CC(C)C)C(=O)N(Cc4cn(CC5CCCCC5)nn4)CCS3(=O)=O)cc2)cc1 (stereo not given)
CC1=C(C(=O)Nc2cccc(C(=O)NCC(C)c3ccccc3)c2)SCCO1 (stereo not given)
CC(C)(C)NC(=O)C(=O)NN=C1CCCCCCC1
O=S(=O)(c1cccc(C(F)(F)F)c1)N1c2ccccc2-n2cccc2C1c1cccnc1 (stereo not given)
COc1ccc(-c2ccc3[nH]c4c(c3c2)CCN2C[C@H]3[C@H](C)ON(C)[C@H]3C[C@@H]42)cc1
O=C(Nc1ccc2c(c1)[C@@H]1C[C@@H](CC(=O)N3CCCCC3)O[C@@H](CO)[C@@H]1O2)NC1CCCCC1
CCOc1cc(/C=N/NC(=O)c2ccncc2)cc(Br)c1O
Cc1ccc(CCNC(=O)CN2C(=O)CSc3ccc(S(=O)(=O)N4CCOCC4)cc32)cc1
Cc1ccc(S(=O)(=O)N2CCOCC2)cc1NC(=O)c1ccncc1
COc1ccc(NC(=O)c2cc(=O)[nH]c3ccccc23)cc1S(=O)(=O)N1CCOCC1
Cc1cccc(C(=O)C(O)(c2ccccc2)C2CCCCC2=O)c1 (stereo not given)
OCC1OC(n2cnc3c(N4CCCC4)ncnc32)C(O)C1O (stereo not given)
CC1(C)CN(CCc2ccccc2)C(=O)[C@H]1CC(=O)Nc1ccc(Br)cc1

Potency, active:
CC(C)NC(=S)NN=C1CCCCCCCCCCC1 3.16 µM
